Measured values: PubChem BioAssay (NCATS)
Records with an inconclusive call do not appear. Where a call stands in place of a potency, no number is given. Calls of active or inactive are those of the source. Unless noted, the call rests on the fitted dose curve; in most records, active means well fitted curve in the direction sought with a large enough effect; inconclusive means small, poorly fitted or top-dose-only effect, or another doubt; inactive means no such curve, though single readings can be large; an effect the other way counts as inactive or inconclusive.

Assays:
[1] = biological target: Calcium and integrin-binding protein 1 (Homo sapiens) (UniProt Q99828); assay: Primary qHTS for Identification of Calcium Integrin Binding Protein 1 (CIB1) Competitor (AID 1508620);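 further: GST tagged CIB1 binding a fluorescein labelled alphaIIb integrin peptide tracer; top concentration of the series differs between compounds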
In short: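 CIB1-GST (1 uM final) and compound incubated 15 min at room temperature before adding FITC-alphaIIb peptide tracer (100 nM final). Competition for binding read by fluorescence polarization (ex 480, em 540) after another 15 min at room temperature.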

[2] = Primary qHTS for small molecule stabilizers of the endoplasmic reticulum resident proteome: Secreted ER Calcium Modulated Protein (SERCaMP) assay (AID 1508630)
In short: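 GLuc-SERCaMP-expressing SH-SY5Y cells, pretreated 16 h with compound, are challenged with thapsigargin to empty ER calcium stores; after 4 h, coelenterazine is added directly to the medium and luminescence is imaged.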

[3] = Counterscreen qHTS for small molecule stabilizers of the endoplasmic reticulum resident proteome: GLuc-NoTag assay (AID 1508627);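 further: SH-SY5Y cells given compound then 100 nM thapsigargin to empty ER calcium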
In short: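 Luminescence of Gaussia luciferase secreted into the medium (coelenterazine, 0.07x final, unlysed cells) was the read-out. Human SH-SY5Y neuroblastoma cells constitutively secreting untagged GLuc received compound for 19 h, then 100 nM thapsigargin for 4 h.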

[4] = Confirmatory qHTS for small molecule stabilizers of the endoplasmic reticulum resident proteome: Secreted ER Calcium Modulated Protein (SERCaMP) assay (AID 1508628); further: potency means the concentration at half of the fitted maximal effect; nearly all actives have a fitted effect of over 40% in size
In short: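 SH-SY5Y cells stably expressing GLuc-SERCaMP, treated 16 h with compound (primary 1.53, 7.67, 38.3 uM; confirmation 11 concentrations, up to 76.6 uM), then 100 nM thapsigargin for 4 h. Secreted Gaussia luciferase in medium read by coelenterazine luminescence.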

[5] = test system: HIV-1 nucleocapsid protein NCp7 (binding to TG oligonucleotide); assay: HIV Nucleocapsid (AID 346; call rule not given here;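 further: potency means the concentration at half of the fitted maximal effect; potency is for inhibitors that block NC binding and lower polarization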); settings: HIV-1 NC / fluorescein-TGTGTGTG probe, fluorescence polarization
In short: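 HIV-1 NC (100 nM) binding to fluorescein-labelled ssDNA TG4xF (10 nM) in Hepes pH 7.5, 250mM NaCl, 1uM ZnCl2, TCEP and 2-mercaptoethanol; compounds pin-transferred, 1 hr room temperature, fluorescence polarization read on CCD imager.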

[6] = AP1 Signaling Pathway (AID 357; active means well fitted curve in either direction with a large enough effect, not every such curve was filed as active;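 further: ME-180 reporter cells stimulated with EGF at its EC50 level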)
In short: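 Cells are seeded overnight, exposed to compound titrations and an EC50 level of EGF for 5 hours at 37 °C, then loaded with CCF4 dye for 2.5 hours. Beta-lactamase activity under the AP-1 element is read as a blue/green ratio.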

[7] = NFAT Signaling Pathway (AID 444; active means well fitted curve in either direction with a large enough effect, not every such curve was filed as active;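 further: carbachol stimulus at about its EC50 of 1 µM final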); settings: Jurkat NFAT-bla M1, carbachol, beta-lactamase ratio, 5 h; at 7.69 µM (top of the series)
In short: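 Read-out: CCF4 FRET ratio (460 nm/530 nm) after 1 h RT dye loading, used for %activity and AC50 from titration series. Cells: Jurkat NFAT-β-lactamase/M1 line, treated with compound plus 1 uM carbachol for 5 h, 37 °C.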

[8] = Stat Signaling Pathway (AID 446; active means well fitted curve in either direction with a large enough effect, not every such curve was filed as active;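 further: ME-180 cervical cancer cells given 40 pM IL-6 alongside compound; SIE-controlled beta-lactamase reporter measured as 460/530 nm FRET emission ratio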)
In short: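 ME-180 cells carrying a SIE-driven beta-lactamase reporter are stimulated with 40 pM IL-6 for 5 h at 37C in the presence of compound. The 460/530 nm FRET substrate ratio is read after 2.5 h at RT. Data are normalised to 300 pM IL-6 and to 125 nM JAK inhibitor controls.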

[9] = biological target: Glucocorticoid receptor (Homo sapiens) (UniProt P04150); assay: GR-EFC Redistribution (AID 451; calls by dose curve; further: potency means the concentration at half of the fitted maximal effect); settings: CHO-K1 GR-EFC translocation, beta-gal luminescence, 2 h
In short: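 Translocation of GR-ED fusion to nuclear EA restores b-gal, read by luminescence after 1 h room-temperature detection. Engineered CHO-K1 biosensor cells, 1,000/well, exposed 2 h at 37 C to titrations up to 46 uM final.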

[10] = biological target: Mitogen-activated protein kinase 10 (Mus musculus) (UniProt Q61831); assay: JNK3 AlphaScreen Assay (AID 530; active means well fitted curve in either direction with a large enough effect, not every such curve was filed as active;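 further: kinase came from lysate of stimulated human HepG2 cells; signal reports phosphorylation of biotinylated GST-cJun 1-79 at Ser73 with 10 µM ATP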)
In short: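 Compound titrations were preincubated 15 minutes at room temperature with substrate, antibody and pre-activated JNK3-containing HepG2 lysate. Reactions were started with 10 uM ATP and stopped with EDTA-containing bead buffer for AlphaScreen detection.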

[11] = biological target: 3',5'-cyclic-AMP phosphodiesterase 4B (Homo sapiens) (UniProt Q07343); assay: qHTS Assay for Inhibitors of PDE-IV (AID 607; active means well fitted activation curve with a large enough effect in the main read-out, with a control signal flat, not every such curve was filed as active)
In short: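 HEK293 ACTOne cells with CNG channel (1000/well), endogenous PDE4; membrane potential dye, compounds up to 22.9 uM final. Fluorescence Ex 535/Em 590; RO 20-1724 (100 uM final) as reference.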

[12] = qHTS Assay for Identification of Small Molecule Agonists for Hypoxia Response Element Signaling Pathway (AID 914; active means well fitted activation curve with a large enough effect in the signal ratio, with a control signal flat, not every such curve was filed as active; the % refers to the signal ratio); settings: ME-180 (cervical carcinoma) HRE-bla reporter, beta-lactamase ratio, CoCl2, 17 h; activation: stronger effect = higher value
In short: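 HRE-bla ME-180 cells, overnight plating in Opti-MEM with 0.5% dialyzed FBS; cpd titration + EC50 CoCl2, 17 h, 37 degrees Celsius; CCF4 2.5 h RT; 460/530 nm ratio; AC50.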

[13] = qHTS Assay for Lipid Storage Modulators (AID 1519; calls by dose curve); settings: Drosophila S3 cells, BODIPY lipid droplet/cell ratio, laser cytometry, cells loaded with oleic acid; for activity change, negative = inhibition: at 57.5 µM (top of the series)
In short: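 Cells seeded at 5,000 per well were treated with compounds over a concentration series and loaded with oleic acid (400 uM, as added). Lipid droplet fluorescence (488 nm excitation, 500-530 nm channel) was read by laser-scanning cytometry and normalized to 20 uM Triacsin C.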

[14] = biological target: Lysosomal acid glucosylceramidase (Homo sapiens) (UniProt P04062); assay: Glucocerebrosidase-p2 (AID 348; in the data active means potency below about 10 µM; further: potency means the concentration at half of the fitted maximal effect); settings: purified GBA, blue fluorogenic substrate, 40 min
In short: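 Compounds titrated from 0.6 nM upwards against 0.2 nM enzyme in pH 5.9 citric acid/KH2PO4, taurocholate, tween-20; blue fluorogenic substrate 80 uM, 40 min room temperature, stopped and read Ex 365/Em 440 for AC50.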

[15] = biological target: Cytochrome P450 1A2 (Homo sapiens) (UniProt P05177); assay: p450-cyp1a2 (AID 410; calls by dose curve)
In short: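 Luminescent readout of luciferin formed from Luciferin-ME by human CYP1A2; data normalized against complete inhibition by 57 uM furafylline. Enzyme 20nM, substrate 100uM at Km, 100mM KPO4 buffer, 60 min reaction at room temperature.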

[16] = biological target: Cytochrome P450 3A4 (Homo sapiens) (UniProt P08684); assay: qHTS Assay for Inhibitors and Substrates of Cytochrome P450 3A4 (AID 884); further: nearly all actives have a fitted effect of over 50% in size
In short: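 20 nM human CYP3A4 with 25 uM Luciferin-PPXE (at KM) in 200 mM KPO4, preincubated 10 min with compound; NADPH regeneration started a 60 min RT reaction. Luciferin detected by luminescence, normalized to 57 uM ketoconazole as full inhibition.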

[17] = measured here: cell count channel max response
[18] = measured here: lipid channel max response

Sequence of 3',5'-cyclic-AMP phosphodiesterase 4B (Homo sapiens) (Q07343 whole entry, looked up): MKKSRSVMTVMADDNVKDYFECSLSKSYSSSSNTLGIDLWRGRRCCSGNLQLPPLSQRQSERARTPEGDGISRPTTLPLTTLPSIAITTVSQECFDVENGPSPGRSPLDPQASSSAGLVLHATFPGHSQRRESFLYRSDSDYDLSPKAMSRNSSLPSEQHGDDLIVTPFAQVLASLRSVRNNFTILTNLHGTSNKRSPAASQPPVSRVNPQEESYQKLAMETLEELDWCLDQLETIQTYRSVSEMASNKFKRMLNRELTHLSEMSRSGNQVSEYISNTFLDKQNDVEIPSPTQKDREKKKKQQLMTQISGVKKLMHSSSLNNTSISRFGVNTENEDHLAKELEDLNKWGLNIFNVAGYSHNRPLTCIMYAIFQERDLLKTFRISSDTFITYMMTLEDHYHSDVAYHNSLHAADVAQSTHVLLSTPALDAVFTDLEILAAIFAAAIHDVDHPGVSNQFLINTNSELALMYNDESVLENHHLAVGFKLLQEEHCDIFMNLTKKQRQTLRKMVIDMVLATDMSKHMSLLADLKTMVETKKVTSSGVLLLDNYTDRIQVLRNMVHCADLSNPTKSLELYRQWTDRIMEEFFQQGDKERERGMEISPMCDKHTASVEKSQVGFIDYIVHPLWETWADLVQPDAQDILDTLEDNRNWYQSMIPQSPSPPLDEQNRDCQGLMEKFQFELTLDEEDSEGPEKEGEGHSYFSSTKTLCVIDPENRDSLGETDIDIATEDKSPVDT
Sequence of Calcium and integrin-binding protein 1 (Homo sapiens) (Q99828 whole entry, looked up): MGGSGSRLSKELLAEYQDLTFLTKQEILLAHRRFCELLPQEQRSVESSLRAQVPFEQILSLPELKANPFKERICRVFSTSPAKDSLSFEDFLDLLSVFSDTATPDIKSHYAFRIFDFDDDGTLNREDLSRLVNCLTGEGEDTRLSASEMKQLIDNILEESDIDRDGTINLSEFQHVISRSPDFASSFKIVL
Sequence of Glucocorticoid receptor (Homo sapiens) (P04150 whole entry, looked up, the tested form may be a part): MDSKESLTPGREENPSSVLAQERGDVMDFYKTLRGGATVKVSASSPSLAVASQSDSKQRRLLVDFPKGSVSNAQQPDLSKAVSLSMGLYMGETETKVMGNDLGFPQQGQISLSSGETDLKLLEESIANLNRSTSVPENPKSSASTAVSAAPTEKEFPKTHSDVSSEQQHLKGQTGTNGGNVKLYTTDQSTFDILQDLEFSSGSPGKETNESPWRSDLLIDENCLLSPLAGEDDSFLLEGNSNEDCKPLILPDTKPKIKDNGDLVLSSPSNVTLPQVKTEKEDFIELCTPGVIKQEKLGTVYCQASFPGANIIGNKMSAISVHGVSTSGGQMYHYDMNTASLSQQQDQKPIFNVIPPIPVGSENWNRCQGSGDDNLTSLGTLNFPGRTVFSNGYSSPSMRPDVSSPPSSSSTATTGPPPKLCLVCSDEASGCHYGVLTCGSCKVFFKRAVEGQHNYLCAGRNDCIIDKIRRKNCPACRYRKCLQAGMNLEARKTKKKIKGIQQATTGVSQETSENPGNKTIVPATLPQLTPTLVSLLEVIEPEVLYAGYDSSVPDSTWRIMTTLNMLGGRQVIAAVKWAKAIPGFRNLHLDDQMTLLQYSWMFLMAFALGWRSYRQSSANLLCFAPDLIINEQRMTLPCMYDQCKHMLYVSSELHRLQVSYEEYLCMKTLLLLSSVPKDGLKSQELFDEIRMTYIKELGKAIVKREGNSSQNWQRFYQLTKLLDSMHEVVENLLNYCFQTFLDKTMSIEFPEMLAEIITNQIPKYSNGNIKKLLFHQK
Sequence of Lysosomal acid glucosylceramidase (Homo sapiens) (P04062 whole entry, looked up): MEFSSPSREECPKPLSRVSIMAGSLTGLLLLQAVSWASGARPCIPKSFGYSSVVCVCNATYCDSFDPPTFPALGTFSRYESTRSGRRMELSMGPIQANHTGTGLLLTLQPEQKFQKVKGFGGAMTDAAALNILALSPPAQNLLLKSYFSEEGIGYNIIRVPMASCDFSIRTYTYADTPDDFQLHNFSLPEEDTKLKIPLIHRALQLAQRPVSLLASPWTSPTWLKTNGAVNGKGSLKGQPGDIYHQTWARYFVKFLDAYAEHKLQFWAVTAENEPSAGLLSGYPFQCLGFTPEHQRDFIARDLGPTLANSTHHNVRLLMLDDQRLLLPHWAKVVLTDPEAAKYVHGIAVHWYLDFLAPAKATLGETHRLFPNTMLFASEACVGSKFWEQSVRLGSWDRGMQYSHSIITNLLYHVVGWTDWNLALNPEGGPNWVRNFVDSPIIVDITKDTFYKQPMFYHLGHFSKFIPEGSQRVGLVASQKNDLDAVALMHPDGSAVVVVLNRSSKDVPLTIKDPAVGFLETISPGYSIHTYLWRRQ
Sequence of Cytochrome P450 3A4 (Homo sapiens) (P08684 whole entry, looked up): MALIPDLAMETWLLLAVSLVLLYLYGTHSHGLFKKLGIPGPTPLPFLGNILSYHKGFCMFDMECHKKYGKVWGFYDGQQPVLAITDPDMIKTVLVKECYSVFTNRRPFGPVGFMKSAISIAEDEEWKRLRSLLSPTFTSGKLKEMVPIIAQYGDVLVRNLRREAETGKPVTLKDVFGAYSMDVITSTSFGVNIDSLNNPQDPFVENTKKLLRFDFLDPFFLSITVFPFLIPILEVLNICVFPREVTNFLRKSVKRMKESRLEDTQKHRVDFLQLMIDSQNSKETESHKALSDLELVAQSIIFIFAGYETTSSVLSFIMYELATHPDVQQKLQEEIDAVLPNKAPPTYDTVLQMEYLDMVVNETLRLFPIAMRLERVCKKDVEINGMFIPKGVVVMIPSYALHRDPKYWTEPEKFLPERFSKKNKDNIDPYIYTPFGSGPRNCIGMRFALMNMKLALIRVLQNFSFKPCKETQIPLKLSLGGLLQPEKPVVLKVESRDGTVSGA
Sequence of Cytochrome P450 1A2 (Homo sapiens) (P05177 whole entry, looked up): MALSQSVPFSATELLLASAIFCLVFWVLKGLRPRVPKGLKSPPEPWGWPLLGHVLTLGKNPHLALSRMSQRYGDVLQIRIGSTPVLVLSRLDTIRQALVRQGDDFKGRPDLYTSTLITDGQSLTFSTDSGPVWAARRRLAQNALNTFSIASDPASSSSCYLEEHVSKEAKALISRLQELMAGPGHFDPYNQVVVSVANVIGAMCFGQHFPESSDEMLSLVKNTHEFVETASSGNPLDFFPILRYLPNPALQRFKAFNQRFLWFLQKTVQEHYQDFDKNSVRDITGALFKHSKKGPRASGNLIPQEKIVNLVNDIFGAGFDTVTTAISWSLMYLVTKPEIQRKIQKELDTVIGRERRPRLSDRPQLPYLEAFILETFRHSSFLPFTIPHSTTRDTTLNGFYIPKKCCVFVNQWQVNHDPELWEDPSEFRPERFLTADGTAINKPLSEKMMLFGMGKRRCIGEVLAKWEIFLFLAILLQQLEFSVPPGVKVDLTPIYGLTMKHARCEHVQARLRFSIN

SMILES: Cc1cccc(-n2cnc3cc(C(=O)N4CCCC(C)C4)ccc32)c1 (stereo unspecified)
- outcome [1]: inactive

SMILES: CCOC(=O)C1CCN(C(=O)C2(NC(=O)Nc3ccccc3Cl)CCCC2)CC1
- outcome [1]: inactive

SMILES: CCOc1ccc(CCNC(=O)c2cc3ccccc3n2Cc2cccc(C)c2)cc1OCC
- outcome [1]: inactive

SMILES: CN1CCC2=C[C@@H](O)[C@@H]3OC(=O)c4cc5c(cc4C3C21)OCO5 (stereo partly specified)
- outcome [2]: inactive

SMILES: N#Cc1c(-c2ccc([N+](=O)[O-])o2)no[n+]1[O-]
- outcome [1]: inactive

SMILES: CC(C)C1C(=O)N2CCC[C@H]2[C@]2(O)O[C@](NC(=O)[C@@H]3C=C4c5cccc6[nH]cc(c56)C[C@H]4N(C)C3)(C(C)C)C(=O)N12 (stereo partly specified)
- outcome [3]: inactive
- Potency [4]: 31.6 µM (active)

SMILES: COCC#CCN1CCCCC1c1cccnc1 (stereo unspecified)
- outcome [2]: inactive

SMILES: CCc1nn2c(=O)c(F)c(N3CCNCC3)nc2s1
- outcome [1]: inactive

SMILES: c1csc(CN2CC[C@@]3(CCCNC3)C2)n1
- Potency [5]: > 20 µM (inactive)
- outcome [6]: inactive
- activity change, negative = inhibition [7]: -10% (inactive)
- outcome [8]: inactive
- Potency [9]: > 46 µM (inactive)
- outcome [10]: inactive
- Potency [11]: inactive
- activation [12]: 9.27% (inactive)
- activity change, negative = inhibition [13]: 0.956% (inactive)
- max response [13, 17]: -1.59%
- max response [13, 18]: 1.97%
- outcome [2]: inactive

SMILES: N#Cc1ccc(CN2CC3(CCNCC3)C2)cc1
- Potency [5]: > 20 µM (inactive)
- Potency [14]: > 11.4 µM (inactive)
- outcome [6]: inactive
- activity change, negative = inhibition [7]: -23.5% (inactive)
- outcome [8]: inactive
- Potency [9]: > 46 µM (inactive)
- outcome [10]: inactive
- Potency [11]: inactive
- activity change, negative = inhibition [13]: -3.34% (inactive)
- max response [13, 17]: -8.82%
- max response [13, 18]: -10.3%
- outcome [2]: inactive

SMILES: O=C(Oc1ccccc1)N1CCC2(CCN(Cc3ccccc3)CC2)CC1
- Potency [5]: > 20 µM (inactive)
- Potency [14]: > 11.4 µM (inactive)
- outcome [6]: inactive
- Potency [15]: inactive
- outcome [8]: inactive
- Potency [9]: > 46 µM (inactive)
- outcome [10]: inactive
- Potency [11]: inactive
- Potency [16]: inactive
- activity change, negative = inhibition [13]: 2.23% (inactive)
- max response [13, 17]: 2.36%
- max response [13, 18]: 6.48%
- outcome [2]: inactive
